Growth data for nine compounds are collected here from PubChem BioAssay (NCI).

This is part of a sample that, as a whole, favours compounds with a hit. Of some 83,000 tested, about 20% had one in any assay.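 Values shown are percent growth following 48 h exposure of cells in 96-well plates to a single concentration of compound; below 10 was considered active.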 Values without a mark were called inactive. Calls of active or inactive are those of the source.

Some test systems named below: SR leukemia; RPMI-8226 leukemia; OVCAR-8 ovarian; OVCAR-5 ovarian; OVCAR-4 ovarian; SK-OV-3 ovarian; IGROV1 ovarian; HS 578T breast; NCI/ADR-RES ovarian; T-47D breast; BT-549 breast; MDA-MB-435 melanoma; SW-620 colon; MCF7 breast; HCT-116 colon; HCC-2998 colon; KM12 colon.
Holding throughout (experiment): NCI-60 one-dose screen, 48 h (100 = growth as untreated, 0 = no growth, -100 = all killed)
What all share (conditions): 10 µM unless noted

`CC(O)c1cc2ccccc2c(=O)o1` (stereo not drawn): the growth was 96.2% with SR leukemia; 96.8% in the assay with RPMI-8226 leukemia; 102% in the assay on OVCAR-8 ovarian; 103% in the assay with OVCAR-5 ovarian; 100% in the assay on OVCAR-4 ovarian; 99.8% with SK-OV-3 ovarian. For the same compound, the growth is 107% with IGROV1 ovarian; 103% in the assay with HS 578T breast; 101% with NCI/ADR-RES ovarian; 104% in the assay on T-47D breast; 105% in the assay with BT-549 breast; 96.3% with MDA-MB-435 melanoma. The growth in the assay with SW-620 colon is 98.9%; in the assay on MCF7 breast it was 91.5%; with HCT-116 colon, 108%; in the assay on HCC-2998 colon, 99.9%; with KM12 colon it was 106%.
Regarding `Nc1nc(-c2cccc([N+](=O)[O-])c2)c(N=Nc2cccc([N+](=O)[O-])c2)s1`, the growth was 67.5% in the assay with SR leukemia; 34.3% with RPMI-8226 leukemia; 19.9% with OVCAR-8 ovarian; 53.4% with OVCAR-5 ovarian; -15.2% (active) in the assay with OVCAR-4 ovarian; -78% (active) in the assay on SK-OV-3 ovarian. For the same compound, the growth with IGROV1 ovarian is 27.6%; in the assay with HS 578T breast, 37.6%; with NCI/ADR-RES ovarian, 18.6%; in the assay with T-47D breast, 31%; in the assay on BT-549 breast it was -41.4% (active); with MDA-MB-435 melanoma, 36.2%. Further, the growth was 18.5% in the assay with SW-620 colon; 13.1% in the assay with MCF7 breast; -44.1% (active) in the assay on HCT-116 colon; 59.8% in the assay with HCC-2998 colon; 48.2% with KM12 colon.
On to `COc1ccc(C(=O)CSc2nc3c(c(Nc4ccc(S(N)(=O)=O)cc4)n2)CCCC3)cc1`, for which the growth is 69.6% in the assay with SR leukemia; 83.6% in the assay on RPMI-8226 leukemia; 92.3% with OVCAR-8 ovarian; 123% with OVCAR-5 ovarian; 87.8% with OVCAR-4 ovarian; 120% with SK-OV-3 ovarian. The growth with IGROV1 ovarian was 112%; with HS 578T breast, 110%; in the assay with NCI/ADR-RES ovarian it was 103%; with T-47D breast, 71.3%; in the assay with BT-549 breast it was 127%; in the assay on MDA-MB-435 melanoma, 103%. The growth was 86.4% with SW-620 colon; 97.8% with MCF7 breast; 93% in the assay with HCT-116 colon; 97.6% in the assay on HCC-2998 colon; 73.7% with KM12 colon.
Turning to `CN1CCC(n2cc(Nc3ncc4c(=O)n(-c5c(Cl)cccc5Cl)cc(Br)c4n3)cn2)CC1`, the growth in the assay with SR leukemia is -21.4% (active); in the assay on RPMI-8226 leukemia, 20.7%; in the assay with OVCAR-8 ovarian it was 6.91% (active); in the assay with OVCAR-5 ovarian, 43.5%; with OVCAR-4 ovarian, 33.8%; in the assay with SK-OV-3 ovarian it was 32.7%. The growth in the assay with IGROV1 ovarian is 15%; with HS 578T breast, 45.1%; in the assay on NCI/ADR-RES ovarian it was 34%; with T-47D breast, 37%; with BT-549 breast, 57.5%; with MDA-MB-435 melanoma, 5.4% (active). The growth in the assay with SW-620 colon is 20.5%; in the assay on MCF7 breast, 18.7%; with HCT-116 colon, 5.66% (active); in the assay with HCC-2998 colon it was 31%; with KM12 colon, 14.8%.
As for `COc1cc2oc(-c3cccc(C(=O)N[C@@H](CC(C)C)C(=O)OC(C)(C)C)c3)cc(=O)c2c(OC)c1OC`, the growth was 42.1% with SR leukemia; 37.4% in the assay with RPMI-8226 leukemia; 49.3% in the assay with OVCAR-8 ovarian; 93% in the assay on OVCAR-5 ovarian; 69.6% in the assay with OVCAR-4 ovarian; 111% in the assay on SK-OV-3 ovarian. Besides, the growth with IGROV1 ovarian is 71.5%; in the assay with HS 578T breast it was 56.9%; in the assay on NCI/ADR-RES ovarian it was 49%; in the assay with T-47D breast it was 52.7%; in the assay on BT-549 breast, 67.5%; with MDA-MB-435 melanoma, 90%. The growth with SW-620 colon was 83.4%; with MCF7 breast, 69.9%; with HCT-116 colon, 62.5%; with HCC-2998 colon it was 84%; with KM12 colon, 59.8%.
For `Cc1cc(C)c(N2C(=O)CC(Nc3ccc(Cl)cc3Cl)C2=O)c(C)c1` (stereo not drawn), the growth was 97.5% in the assay on SR leukemia; 99.9% in the assay with RPMI-8226 leukemia; 101% in the assay on OVCAR-8 ovarian; 100% in the assay with OVCAR-5 ovarian; 102% in the assay with OVCAR-4 ovarian; 108% in the assay on SK-OV-3 ovarian. Further, the growth in the assay with IGROV1 ovarian is 104%; in the assay with HS 578T breast it was 95.8%; in the assay on NCI/ADR-RES ovarian it was 107%; in the assay with T-47D breast, 93.7%; in the assay with BT-549 breast, 112%; in the assay on MDA-MB-435 melanoma it was 102%. The growth in the assay on SW-620 colon is 102%; in the assay on MCF7 breast it was 91%; in the assay with HCT-116 colon, 104%; in the assay on HCC-2998 colon, 118%; with KM12 colon, 105%.
For `COc1ccc(-c2nc3cc(Cl)c(Cl)cc3n2CC(=O)N=Nc2c(O)[nH]c3ccc(OC)cc23)cc1`, the growth is 60.6% in the assay with SR leukemia; 55.1% with RPMI-8226 leukemia; 74.5% in the assay on OVCAR-8 ovarian; 49.7% with OVCAR-5 ovarian; 40.4% in the assay with OVCAR-4 ovarian; 86.2% in the assay with SK-OV-3 ovarian. Also, the growth in the assay on IGROV1 ovarian is 29.5%; with HS 578T breast, 47.7%; in the assay on NCI/ADR-RES ovarian, 30.9%; in the assay on T-47D breast it was 37.2%; in the assay on BT-549 breast it was -6.95% (active); in the assay with MDA-MB-435 melanoma, 56.4%. The growth was 61.4% in the assay on SW-620 colon; 67.6% with MCF7 breast; 39.7% in the assay on HCT-116 colon; 52.8% with HCC-2998 colon; 71.3% in the assay on KM12 colon.
As for `COc1ccc(C(=O)Nc2ncc(Cc3ccccc3Cl)s2)cc1`, the growth in the assay with SR leukemia is 16.4%; with RPMI-8226 leukemia it was 22.2%; with OVCAR-8 ovarian, 12.3%; in the assay with OVCAR-5 ovarian, 36.5%; with OVCAR-4 ovarian it was 62.1%; with SK-OV-3 ovarian, 29%. Further, the growth with IGROV1 ovarian is 28.2%; with HS 578T breast, 8.76% (active); with NCI/ADR-RES ovarian it was 5.87% (active); with T-47D breast, 34.3%; in the assay on BT-549 breast, 54.8%; in the assay on MDA-MB-435 melanoma it was -5.1% (active). The growth is 25.3% with SW-620 colon; 14.3% in the assay with MCF7 breast; 7.77% (active) in the assay with HCT-116 colon; 6.97% (active) with HCC-2998 colon; 9.41% (active) with KM12 colon.
With `COc1cc(OC)c(S(N)(=O)=O)cc1C(=O)/C=C/c1ccc(Cl)cc1`, the growth is -19.5% (active) in the assay on SR leukemia; -5.04% (active) with RPMI-8226 leukemia; 3% (active) in the assay with OVCAR-8 ovarian; 17.2% in the assay on OVCAR-5 ovarian; 49.9% in the assay on OVCAR-4 ovarian; 33.6% in the assay with SK-OV-3 ovarian. Besides, the growth with IGROV1 ovarian is 6.66% (active); in the assay on HS 578T breast, 13.2%; in the assay on NCI/ADR-RES ovarian, 20%; in the assay on T-47D breast, 26.1%; in the assay on BT-549 breast it was 1.01% (active); in the assay on MDA-MB-435 melanoma, 16.7%. Further, the growth in the assay on SW-620 colon is -39.9% (active); in the assay on MCF7 breast, 5.69% (active); in the assay with HCT-116 colon it was 7.77% (active); in the assay on HCC-2998 colon, 1.39% (active); in the assay with KM12 colon it was 1.9% (active).
